CF NFkB block – inhibitors of cystic fibrosis induced NF-kB; KKLEB NF-kB-GFP reporter, PAF-induced, GFP fluorescence overnight; inhibition, % at 5 µM; 0.86% of 360,000 active;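 active = at least 50% inhibition at 5 µM, scaled per plate between neutral and stimulator controls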;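 note: PAF is a Pseudomonas aeruginosa culture filtrate used as stimulus; plate controls were PAF-stimulated DMSO wells for no effect and unstimulated DMSO wells for full effect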
LGR2 antag – blocks bursicon-induced cAMP signaling via Drosophila LGR2; HEK293 LGR2, CRE-luciferase, bursicon-stimulated, 4 h; inhibition, % at 9.99 µM; 0.35% of 380,000 active; AID 720647;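 active = drop in luminescence signal, shown as inhibition above about 50% in the replicate tests, limit read from the data, passing the limit was not always enough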;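 note: agonist challenge used bursicon conditioned medium at about half maximal strength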
KKLEB tox – CF airway cell cytotoxicity counter-screen | KKLEB CF airway cells viability, ATPlite luminescence, overnight; hits give low values; cells stimulated with P. aeruginosa culture filtrate | activity change (cytotoxicity), % at 5 µM | 0.36% of 360,000 active;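 active = corrected activity change at or below -50% at 5 µM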
TROY signal inh – blocks TROY-dependent signaling in reporter cells; Q293 LMP1-TROYcd NF-kB luciferase reporter, 4 h; inhibition, % at 10 µM; 0.98% of 360,000 active;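 active = compounds whose plate-normalised and pattern-corrected inhibition of the luciferase reporter signal at the single screening dose is 50% or more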
EWS-Fli block – inhibitors of EWS/Fli oncoprotein transcriptional activity. A673 NR0B1-luciferase reporter, viability-normalised. inhibition, % at 12.6 µM. AID 651661. 0.67% of 350,000 active;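 active = mean inhibition of at least 50% after viability correction, with every replicate also passing that limit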;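 note: firefly luciferase signal divided by Alamar Blue viability fluorescence both relative to DMSO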
TWEAK-Fn14 inh – TWEAK-Fn14 signaling inhibition; 2% of 360,000 active; inhibition, % at 10 µM; TWEAK-stimulated Fn14 reporter cells, luciferase luminescence, 8 h; in the data active = inhibition above about 50%
CF NFkB inh conf – confirmation of cystic fibrosis induced NF-kB inhibitors. shares compounds with CF NFkB block. KKLEB CF airway cells, PAF-induced NF-kB-GFP fluorescence, overnight. inhibition, % at 5 µM. 64% of 1,300 active. AID 602472; in the data active = inhibition above about 40%;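 note: stimulus PAF is a Pseudomonas aeruginosa filtrate and not platelet activating factor; plate controls were DMSO wells with stimulus for no effect and unstimulated DMSO wells for full effect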
An asterisk follows results filed as active; u = inconclusive; x = no result given. Sampled rows, rich in hits. Any-hit rate of the full collection: about 2.6%.

SMILES	CF NFkB block	LGR2 antag	KKLEB tox	TROY signal inh	EWS-Fli block	TWEAK-Fn14 inh	CF NFkB inh conf
COc1ccc(-n2c(C)cc3cc(OC(C)=O)ccc32)cc1	57.2*	-3.9	-11.4	-12.4	-28.9	28.1	57.6*
COc1ccc(S(=O)(=O)Nc2ccc3c(c2)C(=O)N([C@@H](C)CO)C[C@@H](C)[C@H](CN(C)C(=O)c2ccncc2)OCCCC[C@@H](C)O3)cc1	x	2.4	x	x	-4.2	x	x
N#CC(C#N)=C1C=CC=CN1/C(=C\c1ccco1)C(=O)c1ccc(-c2ccccc2)cc1	83.3*	4.6	-50.0	32.4	x	88.5*	-50.8
CO[C@H]1CN(C)C(=O)c2cc(NC(=O)C3CC3)ccc2OC[C@@H](C)N(CC2CCCC2)C[C@H]1C	x	-8.1	x	x	-1.9	x	x
CN(C)C(=O)C[C@@H]1C[C@H]2c3cc(NC(=O)C4CCC4)ccc3O[C@H]2[C@H](CO)O1	x	13.1	x	x	-4.4	x	x
CCN(CCCc1ccccc1)CCCc1ccccc1	53.6*	7.9	31.6	-10.0	-0.9	-5.9	4.3
O=C(/C=C/c1ccc(Br)cc1)c1ccc(NC2=NCCCS2)cc1	55.8*	7.8	-10.6	-14.0	-5.9	59.3*	-13.3
C=C1C(=O)OC2C=C(CO)CCC=C(CO)CC(OC(=O)C(C)C)C12 (stereo unspecified)	87.3*	-11.7	-15.4	-6.2	-1.7	31.8	45.0*
CCN(CC)CCN(C(=O)CCS(=O)(=O)c1ccccc1)c1nc2cc3c(cc2s1)OCO3	53.3*	4.1	-7.4	13.4	x	20.9	2.9
CCCN(C)C[C@@H]1Oc2cc(-c3ccccc3C)ccc2S(=O)(=O)N([C@@H](C)CO)C[C@H]1C	x	8.0	x	x	-2.0	x	x
C[C@H](NC(=O)C[C@H]1C=C[C@H](NC(=O)C2CC2)[C@H](CO)O1)c1ccccc1	x	14.9	x	x	-2.4	x	x
CCOC(=O)c1ccc2c(c1)nc(SC/C(O)=C(\C#N)c1nc3ccccc3[nH]1)n2CC	66.3*	x	-38.5	5.0	x	-5.3	59.0*
COCC(=O)Nc1ccc2c(c1)OC[C@H](C)N(C(C)=O)C[C@@H](C)[C@H](OC)CN(C)C2=O	x	7.0	x	x	2.0	x	x
Cc1ccc(C(=O)/C=C/c2ccc3c(c2)OCCO3)c(O)c1	10.1	-36.5	14.5	27.4	-100.4	13.0	x
CS(=O)(=O)c1ccc(C(=O)OCc2nnc(-c3ccccc3)o2)cc1[N+](=O)[O-]	76.3*	u	-27.5	65.9*	34.8	66.4*	35.8
O=C(CSc1nc2ccccc2[nH]1)NC1CCCC1	-11.8	-5.9	-3.2	-6.3	-11.7	-4.1	x
CCC(=O)N[C@H]1CC[C@H](CCNC(=O)Nc2ccc(F)cc2)O[C@@H]1CO	x	3.3	x	x	-19.0	x	x
CC(C)NC(=O)N[C@H]1C=C[C@H](CC(=O)NC2Cc3ccccc3C2)O[C@H]1CO	x	2.1	x	x	x	x	x
C[C@H](CO)N1C[C@H](C)[C@@H](CN(C)C(=O)c2ccc(F)cc2)Oc2cc(C3=CCCC3)ccc2S1(=O)=O	x	-5.9	x	x	8.3	x	x
C[C@@H]1CN([C@H](C)CO)C(=O)Cc2cc(NC(=O)Nc3ccc(F)cc3)ccc2O[C@@H]1CN(C)Cc1ccc(C(=O)Nc2ccccc2N)cc1	x	-26.9	x	x	-7.6	x	x
NC(=O)c1nc(-c2cccs2)nc2c1[nH]c(=O)n2-c1ccc(F)cc1	53.0*	-35.3	-41.9	5.6	1.8	-46.8	1.9
Cc1ccccc1NC(=O)Cc1nc(COC(=O)c2ccc(S(C)(=O)=O)c([N+](=O)[O-])c2)cs1	77.2*	-12.7	-16.0	46.1	x	69.0*	25.3
Cc1cccc(NC(=O)c2cc(-c3ccc(C)s3)nc3ccccc23)n1	74.1*	x	-7.3	8.3	-26.9	20.9	76.0*

Screens from PubChem.
